# Results taken from PubChem BioAssay (NCI).
# This is part of a sample that, as a whole, favours compounds with a hit. Of some 79,000 tested, about 15% had one in any assay. A number with no mark means an inactive call. Activity calls are given as the source filed them. No stated cut-off is given here; in the data, active means growth inhibition above about 70%; inactive means the rest.
# Legend:
# [1] = NCI Yeast Anticancer Drug Screen. Data for the rad50 strain (AID 155);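 further: 0% = growth of vehicle-only cultures of the same strain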; details: S. cerevisiae rad50 strain growth inhibition, active compounds read high
# How it was run: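 Cells are treated with compound, grown, and their growth is then scored against vehicle-only cultures of the same repair-deficient yeast strain.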
# [2] = NCI Yeast Anticancer Drug Screen. Data for the mec2-1 strain (AID 157); details: S. cerevisiae mec2-1 strain, active compounds read high
# How it was run: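 Yeast mec2-1 mutant treated with compound. Readout: growth inhibition vs vehicle controls.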
# [3] = NCI Yeast Anticancer Drug Screen. Data for the sgs1 mgt1 strain (AID 161);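 further: 0% = growth of cultures given vehicle only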; details: S. cerevisiae sgs1 mgt1 strain, active compounds read high
# How it was run: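 Inhibition of yeast growth, normalised to vehicle-treated controls, is reported for a strain bearing genetic alterations in DNA damage repair.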
# [4] = NCI Yeast Anticancer Drug Screen. Data for the cln2 rad14 strain (AID 165);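 further: 0% = growth equal to vehicle treated cultures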; details: S. cerevisiae cln2 rad14 strain, active compounds read high
# How it was run: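 cln2 rad14 yeast strain; compound exposure; growth inhibition read vs vehicle controls.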
# [5] = NCI Yeast Anticancer Drug Screen. Data for the bub3 strain (AID 167); details: S. cerevisiae bub3 mutant strain, active compounds read high
# How it was run: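 Part of a panel of yeast mutants defective in DNA damage repair or cell cycle regulation. Each strain is grown with compound, and inhibition is calculated relative to solvent-treated cultures.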
# [6] = NCI Yeast Anticancer Drug Screen. Data for the mlh1 rad18 strain (AID 175); details: S. cerevisiae mlh1 rad18 strain growth inhibition, active compounds read high
# How it was run: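 Yeast w/ defined DNA-repair lesions; compound exposure; growth vs vehicle controls → % inhibition.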
# [7] = at 5.0 µM (retest, dose inferred, filed as 0.5)
# [8] = at 50.0 µM (retest, dose inferred, filed as 5.0)
SMILES,"growth inhibition [1, 7]","growth inhibition [1, 8]",growth inhibition ([1]; at 50.0 µM),"growth inhibition [2, 7] [%]","growth inhibition [2, 8]",growth inhibition ([2]; at 50.0 µM),"growth inhibition [3, 7] [%]","growth inhibition [3, 8]",growth inhibition ([3]; at 50.0 µM),"growth inhibition [4, 7] [%]","growth inhibition [4, 8]",growth inhibition ([4]; at 50.0 µM),"growth inhibition [5, 7] [%]","growth inhibition [5, 8]",growth inhibition ([5]; at 50.0 µM),"growth inhibition [6, 7]","growth inhibition [6, 8]",growth inhibition ([6]; at 50.0 µM)
O=C(CC(=O)c1ccccc1)CC1(O)CCCCC1,22%,42%,61.1%,2,16%,78.9% (active),4,34%,79.9% (active),-9,14%,50.4%,15,86% (active),96% (active),6%,29%,89.1% (active)
COc1c2occc2c(OC)c2c(C)c(C(=O)OCCN3CCOCC3)oc12,-1%,31%,64%,-3,5%,50.3%,-4,43%,28.1%,-4,2%,19.4%,1,56%,58.1%,-5%,54%,66.2%
CC(C)N=C1NS(=O)(=O)c2ccccc21,-2%,-1%,5.5%,-2,0%,-3.75%,0,-4%,-0.4%,0,-2%,17.8%,-3,-2%,21.4%,-5%,0%,2.6%
CCOCCC(=O)NNc1ccccc1,7%,43%,26.2%,0,36%,6%,6,41%,42.2%,5,56%,56.8%,8,83% (active),42.9%,19%,80% (active),58%
Clc1ccc(-c2noc(CN3CCCCC3)n2)cc1,10%,38%,66%,0,24%,15.2%,2,62%,49.6%,-7,21%,73.3% (active),-1,25%,71.9% (active),-4%,24%,67.3%
CCC(=O)c1ccc2ccc3ccccc3c2c1,6%,60%,62.5%,8,34%,26.4%,4,72% (active),65.2%,4,45%,-7.25%,12,87% (active),68.8%,5%,64%,50.9%
CCN(CC)CCNc1nc(N)c2nc(-c3ccccc3)c(-c3ccccc3)nc2n1,-4%,51%,95.3% (active),-3,22%,15.5%,-4,36%,90.5% (active),-1,5%,27.6%,-22,36%,61.7%,-5%,56%,85.8% (active)
Nc1ccc2ccccc2c1Cc1c(O)ccc2ccccc12,9%,96% (active),99.2% (active),0,98% (active),98.8% (active),6,98% (active),98.9% (active),1,88% (active),84.5% (active),0,63%,88.8% (active),6%,88% (active),95.7% (active)
Cc1occc1C(=S)Nc1ccc(Cl)c(C(=O)OC(C)C2CC2)c1 (stereo not given),9%,59%,58.1%,16,48%,39.9%,-1,46%,78.8% (active),-5,51%,81.5% (active),6,56%,77.1% (active),12%,76% (active),63.5%
CC(=O)Nc1ccc(/S(=N\S(=O)(=O)c2ccc(C)cc2)c2ccc(NC(C)=O)cn2)cc1 (stereo not given),0%,6%,37%,-2,1%,4.8%,0,4%,0.7%,-8,3%,73.3% (active),-3,0%,-1.75%,-2%,7%,-15.1%
CCCCCCN(CCCCCC)CC(O)c1cc(-c2ccccc2)nc2c(O)cccc12 (stereo not given),4%,56%,23.7%,7,73% (active),22.6%,-118,95% (active),93.8% (active),4,42%,8.2%,8,92% (active),40%,30%,87% (active),33.5%
O=C1Nc2ccccc2/C1=C\c1ccccn1,41%,76% (active),68.7%,22,60%,30.9%,34,76% (active),48.7%,32,38%,9%,26,68%,56%,49%,86% (active),51%
C=C1CC(c2ccc(OCCCN3C(=O)c4ccccc4C3=O)c(OC)c2)OC1=O (stereo not given),-9%,97% (active),76.3% (active),24,91% (active),88.2% (active),1,89% (active),91% (active),11,93% (active),89.2% (active),-16,95% (active),92% (active),10%,97% (active),96.8% (active)
O=C1CCC/C(c2ccccc2)=N\N=C/1c1ccccc1,7%,12%,54.8%,10,16%,-6.6%,10,34%,21.6%,8,12%,-5.1%,11,33%,24.3%,4%,18%,23.6%
CCC1CCC(CC)C1=O (stereo not given),1%,5%,94.2% (active),-2,-1%,93.9% (active),0,3%,51.6%,-2,3%,36.5%,2,4%,97.4% (active),-2%,7%,43.2%
Nc1nc2nn(-c3ccc(C(=O)O)cc3)nc2c(=O)[nH]1,2%,9%,16.6%,3,1%,30.8%,-4,3%,9.3%,4,1%,-7.05%,-2,-3%,39.8%,3%,9%,67.9%
CCCCN(CCC=C1c2ccccc2Oc2ccccc21)CCCC,7%,99% (active),99.7% (active),4,99% (active),99.7% (active),9,99% (active),99.7% (active),4,99% (active),99% (active),6,99% (active),11.7%,5%,99% (active),99.6% (active)
COc1cccc(N2C(=O)C3CC(CC(C)(C)C)c4c([nH]c5ccccc45)C3C2=O)c1 (stereo not given),10%,33%,33.6%,10,22%,27.6%,13,20%,35.9%,-4,33%,19.7%,13,11%,63.4%,8%,30%,23.3%
O=c1oc2cc(N=Cc3ccc4c(c3)OCO4)ccc2c2ccccc12,-3%,39%,80.7% (active),1,24%,8.65%,-7,4%,0.25%,-17,8%,1.2%,-4,5%,25.6%,2%,42%,24.9%
CCN(CC)CCN1C(=O)c2c(c3c4cccc(Cl)c4n(C4OC(CO)C(OC)C(O)C4O)c3c3[nH]c4c(Cl)cccc4c23)C1=O (stereo not given),88% (active),97% (active),84% (active),56,98% (active),87.3% (active),21,96% (active),90.5% (active),67,90% (active),89.5% (active),43,97% (active),89.2% (active),76% (active),97% (active),91% (active)
